Data: paper PMC4336329 (PLoS ONE, 2015)
About 14,000 (4.5%) of roughly 310,000 compounds showed an effect of 50% or more. The effect is printed as a negative number. The sample holds strong results, similar compounds and a random draw of the others, so the mix is not that of the screen. Where a SMILES comes first, the peptide text is derived from it. The star is where a group is joined. PhAc = O=C(Cc1ccccc1)*; OBn = c1ccc(CO*)cc1

biological target: human ether-à-go-go-related gene (hERG) potassium channel (human, UniProt Q12809); experiment: primary screen, population patch clamp on CHO cells stably expressing hERG; higher = less effect of the substance
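Also: peak tail current of the secondary pulse compared with the same well before compound.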

Sequence of human ether-à-go-go-related gene (hERG) potassium channel (Q12809 whole entry, looked up): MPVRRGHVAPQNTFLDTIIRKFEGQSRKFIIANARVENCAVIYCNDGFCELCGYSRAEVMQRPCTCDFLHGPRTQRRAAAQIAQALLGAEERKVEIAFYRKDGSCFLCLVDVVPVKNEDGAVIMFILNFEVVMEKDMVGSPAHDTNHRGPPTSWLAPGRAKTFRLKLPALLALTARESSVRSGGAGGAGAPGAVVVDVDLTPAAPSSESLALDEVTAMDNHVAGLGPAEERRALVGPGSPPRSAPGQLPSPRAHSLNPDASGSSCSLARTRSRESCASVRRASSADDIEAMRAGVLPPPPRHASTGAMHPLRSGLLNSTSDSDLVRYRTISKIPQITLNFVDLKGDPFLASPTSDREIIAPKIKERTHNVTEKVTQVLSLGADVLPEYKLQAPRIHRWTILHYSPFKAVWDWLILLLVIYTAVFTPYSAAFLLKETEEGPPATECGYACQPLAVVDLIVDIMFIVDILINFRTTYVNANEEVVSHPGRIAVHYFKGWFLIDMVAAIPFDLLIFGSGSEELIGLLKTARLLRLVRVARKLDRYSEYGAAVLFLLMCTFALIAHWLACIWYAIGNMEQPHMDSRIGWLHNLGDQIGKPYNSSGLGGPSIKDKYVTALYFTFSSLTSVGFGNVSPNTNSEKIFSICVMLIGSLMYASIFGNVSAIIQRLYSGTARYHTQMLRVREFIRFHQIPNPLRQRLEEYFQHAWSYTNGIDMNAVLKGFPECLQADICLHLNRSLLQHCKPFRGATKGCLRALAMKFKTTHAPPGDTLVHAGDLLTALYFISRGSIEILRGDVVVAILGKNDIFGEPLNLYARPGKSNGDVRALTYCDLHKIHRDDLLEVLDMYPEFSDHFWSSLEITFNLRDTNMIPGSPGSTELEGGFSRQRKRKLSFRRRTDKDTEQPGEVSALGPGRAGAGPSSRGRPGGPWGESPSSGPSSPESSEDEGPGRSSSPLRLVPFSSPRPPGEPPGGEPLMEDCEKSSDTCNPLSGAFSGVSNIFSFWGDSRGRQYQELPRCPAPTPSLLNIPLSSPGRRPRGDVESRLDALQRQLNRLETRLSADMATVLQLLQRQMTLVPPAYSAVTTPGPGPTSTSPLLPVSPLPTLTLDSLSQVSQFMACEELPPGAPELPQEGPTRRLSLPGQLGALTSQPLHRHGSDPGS

| SMILES | hERG current change (%, negative = inhibition) at 10uM [%] |
| --- | --- |
| Cc1cccc(CN2CCC(n3nccc3NC(=O)CCCc3ccccc3)CC2)n1 | -20.2 |
| COc1ccc(C(=O)/C=C/Nc2cc(C)on2)cc1 | 3.9 |
| O=C(COc1cccc(Br)c1)Nc1ccc(N2CCOCC2)cc1N1CCOCC1 | -50.6 |
| N#Cc1cccnc1N1CCN(C(=O)c2cccs2)CC1 | -1.7 |
| COc1ccc(/C=C(\NC(=O)c2ccc(OC)cc2)C(=O)N2CCCCC2)cc1 | -3.21 |
| O=C(Nc1ncc2c(n1)CC(c1ccc(Cl)cc1)CC2=O)c1ccco1 (stereo not drawn) | -71.6 |
| C/C(=N\Nc1nc(-c2ccccn2)nc2ccccc12)c1ccc(F)cc1 | 11 |
| Cc1ccc2c(CN3CCCCC3)cc(=O)oc2c1 | -16.1 |
| Cc1cc(Cl)ccc1OCCCC(=O)NCc1ccncc1 | -44.4 |
| COc1ccc(S(=O)(=O)N2CCCC2C(=O)Nc2nc3c(s2)CCCC3)cc1 (stereo not drawn) | -14 |
| Cc1cccc(-c2nc3ccccc3c3nncn23)c1 | -12.1 |
| COCCn1c(=N)c(C(=O)NCCc2ccccc2)cc2c(=O)n3cccc(C)c3nc21 | -82.9 |
| CC1(C)CC(=O)C(C=NCCN2CCN(C3CC(=O)N(c4ccc(Cl)c(Cl)c4)C3=O)CC2)=C(O)C1 (stereo not drawn) | -50.2 |
| O=C(COc1ccccc1)c1cn(Cc2ccccc2)c2ccccc12 | 7.62 |
| O=C(COC(=O)c1cc([N+](=O)[O-])ccc1N1CCOCC1)Nc1ncc(Cl)cc1Cl | -29.2 |
| COc1ccc(-c2cc(C(=O)N3CCCC3)c3ccccc3n2)cc1 | -2.31 |
| COc1ccc(O)c(C(=O)/C=C/c2cc3ccccc3o2)c1 | 7.22 |
| CC1CCN(Cc2nnc(-c3cccc(Br)c3)o2)CC1 | -0.585 |
| CC1(C)C2CCC(C2)C1(C)NC(=O)C[N+](C)(C)C.[Cl-] (stereo not drawn) | 12.6 |

| SMILES | hERG current change (%, negative = inhibition) at 10uM [%] |
| --- | --- |
| O=C(NN1C(=O)c2cc(Br)ccc2NC1c1ccccc1Cl)c1ccncc1 (stereo not drawn) | 8.83 |
| O=Cc1ccc2noc(-c3ccc(Cl)cc3)c2c1 | -1.22 |
| Cc1cccc(NC(=O)CSc2nc3nc(C)cc(C)c3c(=O)[nH]2)c1 | 4.65 |
| O=C(CN1CCN(C(=O)N2CCOCC2)CC1)Nc1ccc(Br)cc1 | -72.5 |
| Cc1nc(SCC(=O)N2CCCCCC2)[nH]c(=O)c1C | 19.5 |
| CCOCCCNc1nc(-c2ccccc2)nc2ccccc12.Cl | -27.5 |
| COc1ccc(S(=O)(=O)N2CCOCC2)cc1NC(=O)CSc1nnc2ccccn12 | 5.54 |
| COc1ccc(C)cc1NC(=O)c1cc(S(=O)(=O)N2CCCCC2)ccc1N1CCOCC1 | -39.2 |
| Cn1nc(C(=O)N2CCN(c3cccc(Cl)c3)CC2)c2c1-c1ccccc1S(=O)(=O)C2 | -53.4 |
| O=C(NCC1CCCO1)C(c1ccc(F)cc1)N(CCCN1CCOCC1)C(=O)c1ccc(-c2ccccc2)[nH]1 (stereo not drawn) | -26.2 |
| O=C(CNC(=O)Cc1ccccc1)NCC(=O)OCc1ccccc1 (PhAc-Gly-Gly-OBn) | 12.4 |
| CN1CCN(C=NC2=NN(c3cccc(C(F)(F)F)c3)CC2)CC1 | -23.9 |
| O=C(NCC1CCCO1)c1onc(CSc2ccccc2)c1C(=O)O (stereo not drawn) | 10.1 |
| CCC(C)(C(=O)NC1CCCCC1)N(CC1CCCO1)C(=O)CNC(=O)c1ccccc1 (stereo not drawn) | 6.13 |
| O=C(NCc1nc2ccccc2[nH]1)C1=C[C@@H](c2csc3ccccc23)C[C@@H](OCCCCO)O1 | -29.6 |
| O=C(NCc1ccccc1F)C1CCCN(S(=O)(=O)c2ccc(-n3cnnn3)cc2)C1 (stereo not drawn) | -1.94 |
| CCOCCCN1CN(Cc2ccccc2)CNC1=S | 14.3 |
| O=C(O)C(=O)O.OC(COC(c1ccc(F)cc1)c1ccc(F)cc1)CN1CCCC1 (stereo not drawn) | -70.6 |
| COc1ccc(-c2ccc(SCC(=O)NCc3ccco3)nn2)cc1 | -8.73 |

| SMILES | hERG current change (%, negative = inhibition) at 10uM [%] |
| --- | --- |
| CN(CCO)C(=O)c1ccc(-c2nn(C)c(=O)c3ccccc23)cc1 | 10.9 |
| COC(=O)c1ccc(CN2CCCC(CNC(=O)Cc3ccc(OC)cc3)C2)cc1 (stereo not drawn) | -14.7 |
| CCOC(=O)C1(Cc2cccc(OC)c2)CCN(Cc2cccn2-c2ccccn2)CC1 | -74.8 |
| CCCCCCCCOc1ccc(C(=O)O)cc1 | 13.3 |
| CCC(=O)c1ccccc1OCCCN1CCC(Cc2ccccc2)CC1.O=C(O)C(=O)O | -78.5 |
| CCOc1ccc(Cc2nnc(N)s2)cc1OCC | -6.21 |
| CCCn1c(N)c(N2CCCCC2)c(=O)n(CC(=O)Nc2ccccc2C)c1=O | 14.6 |
| COCCNC(=O)Cn1cc(C(=O)c2ccccc2F)c2ccccc21 | 12.5 |
| CCOC(=O)CSc1nc2cc(C(=O)N3CCC(C(N)=O)CC3)ccc2c(=O)n1C1CCCCC1 | -10.7 |
| CCOc1ccc(NC(=O)CSc2n[nH]c(N)n2)c([N+](=O)[O-])c1 | -6.62 |
| CCn1c(=O)c(C(=O)NCCCc2ccccc2)c(O)c2ccccc21 | 8.18 |
| O=C(CN1CCN(c2ccccc2F)CC1)Nc1ccccc1F | -1.86 |
| Cc1ccc(NC(=O)c2c([N+](=O)[O-])c(C(C)(C)C)nn2C)c(C)c1 | 20.7 |
| N#CCc1c(C#N)c(N)nc(N2CCN(c3ccc(F)cc3)CC2)c1C#N | -63.9 |
| O=C(CCl)N1CCN2C(=O)c3ccccc3C12c1ccc(Cl)cc1 (stereo not drawn) | -1.56 |
| CCOc1ccc(CN(C)C(=O)CCNC(=O)c2ccco2)cc1 | 1.35 |
| CCCC1(CCC)C(=O)NC(=NCCc2ccc(OC)c(OC)c2)NC1=O | 13.4 |
| CCOC(=O)c1cnc(-n2nc(C)cc2C)nc1NC1CCCC1 | -26.2 |
| O=C(c1ccco1)N1CCN(CC(O)COc2ccc(Br)cc2)CC1 (stereo not drawn) | -72.6 |
